# In all, about 96,000 compounds went through this assay and about 20,000 (21%) were called active. These entries were drawn from the full list. A number with no mark means an inactive call.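 How the source made its calls: active means CYP2C19 inhibition above a set limit at 5 µM in the primary screen (cut at about 50% in these data); inactive means the rest.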
# Target: Cytochrome P450 2C19 (Homo sapiens) (UniProt P33261)
# Experiment: blockers of cytochrome P450 2C19 activity – biochemical, luminescence, ADME assay, primary screen (AID 778);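 further: plate controls were negative control wells for no effect and 2.5 mM tranylcypromine positive control for full effect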
# Details: CYP2C19 Supersomes, luciferin-H EGE luminescence, 30 min; at 5 µM; stronger effect = higher value
# Sequence of Cytochrome P450 2C19 (Homo sapiens) (P33261 whole entry, looked up): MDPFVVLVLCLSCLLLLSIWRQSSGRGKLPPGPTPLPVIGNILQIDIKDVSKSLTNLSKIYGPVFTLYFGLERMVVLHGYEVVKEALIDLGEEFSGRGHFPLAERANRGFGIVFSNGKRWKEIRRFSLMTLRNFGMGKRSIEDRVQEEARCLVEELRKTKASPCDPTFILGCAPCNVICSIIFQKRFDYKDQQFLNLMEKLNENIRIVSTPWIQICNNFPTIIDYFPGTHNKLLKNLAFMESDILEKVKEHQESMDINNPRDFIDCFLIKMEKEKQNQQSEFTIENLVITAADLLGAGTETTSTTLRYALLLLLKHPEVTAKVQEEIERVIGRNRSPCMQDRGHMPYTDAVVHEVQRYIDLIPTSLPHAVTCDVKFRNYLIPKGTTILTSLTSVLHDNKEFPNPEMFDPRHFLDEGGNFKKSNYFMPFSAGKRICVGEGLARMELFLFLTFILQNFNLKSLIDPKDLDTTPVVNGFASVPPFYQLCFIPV
row,SMILES,inhibition
1,CN(CC#CCC(c1ccccc1)c1ccccc1)C(C)(C)C,46.1%
2,CCOc1c2ccc(C(=O)NCc3ccc4c(c3)OCO4)cc2nn1C,31.5%
3,Cc1noc(C)c1C(=O)NC(C)c1ccc2c(c1)OCO2 (configuration not stated),64.5% (active)
4,CCOc1ccc(CC(=O)Nc2ccc(S(=O)(=O)Nc3cc(C)on3)cc2)cc1OCC,2%
5,O=C(CN(c1ccccc1)S(=O)(=O)c1ccc(Cl)cc1)Nc1ccccc1C(=O)N1CCCC1,86.7% (active)
6,CCOC(=O)N1CCN(C(=O)c2ccc(S(=O)(=O)c3ccc(C)cc3)c(NC(C)=O)c2)CC1,5.6%
7,CCC(=O)Nc1cccc(NC(=O)CSc2nnnn2C2CCCC2)c1,36.1%
8,COc1ccc(-c2cc(C)nc3nc(N)nn23)cc1,-16.3%
9,O=C(NCC1CCCO1)c1ccc2ccccc2n1 (configuration not stated),-2.7%
10,CCOC(=O)CSc1nc2sc3c(c2c(=O)[nH]1)CC(C)(C)OC3,67.6% (active)
11,Cc1c(Cl)c([N+](=O)[O-])nn1Cc1ccc(C(=O)N/N=C\c2cc(Cl)ccc2O)o1,31.1%
12,COc1ccc(NC(=O)CSc2nc(N)c(-c3ccccc3)c(=O)[nH]2)cc1,2%
13,C=CCCC(=O)Nc1nc(C)c(-c2csc(Nc3ccc(Cl)cc3)n2)s1,56.4% (active)
14,O=C(C(Cc1ccccc1)n1cccc1)N1CCN(C2CCCCC2)CC1 (configuration not stated),98.1% (active)
15,CC(C)C(NC(=O)c1cccc(S(=O)(=O)N2CCOCC2)c1)C(=O)NCCc1ccccn1 (configuration not stated),-13.9%
16,O=P(O)(CN1CCCCC1)CN1CCCCC1,-0.9%
17,CCCCN(C)C(=O)c1ccc2c(c1)N(CC)C(=O)c1ccccc1S2(=O)=O,22.5%
18,CCC(C)n1[nH]c(=O)c2c(C)cc(C)nc21 (configuration not stated),10.9%
19,CC(=NCc1ccc2c(c1)OCO2)C1=C(O)c2ccccc2C1=O,4.5%
20,CCC1Oc2ccc(Cl)cc2N(CC(=O)O)C1=O (configuration not stated),-3.7%
21,O=C(COc1ccc(Br)cc1F)NC1CCN(Cc2ccccc2)CC1,22.6%

row,SMILES,inhibition
1,Cc1nc2ccccc2c(-c2ccccc2)c1C(=O)c1ccccc1,12%
2,CCC(=O)NNc1cc(=O)c2c(=O)n(C)c(=O)n(C)c2[nH]1,11.1%
3,CCCc1cc(=O)[nH]c(SCc2ccc(C#N)cc2)n1,65.1% (active)
4,O=C(O)CCC(=O)N(Cc1ccco1)c1nc(-c2ccccc2)cs1,2.5%
5,C=CCn1c(=N)n(CC(O)COc2ccc(OC)cc2)c2ccccc21 (configuration not stated),12.4%
6,CCN(CC)CCN1C(=O)C(=O)/C(=C(/O)c2ccccc2)C1c1ccccc1F (configuration not stated),-0.3%
7,CCOC(=O)c1c(NC(=O)CSc2nnc(CN3CCOCC3)n2C)sc2c1CCCC2,48.7%
8,CC(=O)Nc1ccc(N2CCOCC2)c(C(=O)Nc2cccc(C)c2)c1,53.3% (active)
9,O=C(N/N=C/c1ccc(O)cc1)/C(=C/c1ccc([N+](=O)[O-])cc1)NC(=O)c1ccccc1,7.9%
10,Fc1ccc2[nH]c3c(N4CCSCC4)ncnc3c2c1,58.5% (active)
11,Cc1c(CCO)c(=O)n(-c2ccccc2)n1S(=O)(=O)c1ccc(F)cc1,78.5% (active)
12,COCCn1c(=S)[nH]c2cc(C(=O)NCCc3ccc(OC)c(OC)c3)ccc2c1=O,17.7%
13,CC(Sc1nncn1C)C(=O)Nc1ccccc1-c1ccccc1 (configuration not stated),9.5%
14,Cn1cc(S(=O)(=O)N2CCN(c3ccc(F)cc3)CC2)c(=O)n(C)c1=O,26.4%
15,CCOc1ccccc1C1C(C(=O)OC)=CN(C)C=C1C(=O)OC,33.6%
16,Oc1ccc(CNc2ccccc2O)cc1,22%
17,O=C(CCSCCc1ccccn1)Nc1nccs1,82.6% (active)
18,CC(=O)c1ccc(NC(=O)N[C@@H](Cc2ccccc2)C(=O)O)cc1,28.5%
19,O=C1CC(Cc2ccccc2)C(=O)N1c1ccc(Cl)cn1 (configuration not stated),59.4% (active)
20,Cc1c(NC(=O)c2coc(=O)c(Br)c2)c(=O)n(-c2ccccc2)n1C,-16.3%
21,COc1ccc(S(=O)(=O)N2CCC(C(=O)N3CCc4ccccc4C3)CC2)cc1OC,53.6% (active)

row,SMILES,inhibition
1,CC(C)OC(=O)c1sc2nc3c(cc2c1N)C(=O)CCC3,7.1%
2,CC(C)(C)n1nnnc1C(c1cccs1)N(Cc1cccnc1)CC1CCCO1 (configuration not stated),31.5%
3,CC1CC2=C(CC1/C=N/NC(N)=S)C(C)(C)CCC2 (configuration not stated),30.6%
4,Cn1c(SCC(=O)Nc2cccc(O)c2)nnc1-c1ccc(S(=O)(=O)N2CCOCC2)cc1,2.3%
5,N/C(=N\OC(=O)CCC1CCCCC1)c1ccccn1,5.1%
6,CCOC(=O)CSc1nc2c(sc(=S)n2CCc2ccccc2)c(=O)n1Cc1ccco1,20.9%
7,O=c1[nH][nH]c(=O)c2cc(N3CCCC3)ccc12,0.9%
8,O=C(Cn1nnc(-c2ccc(CN3CCOCC3)cc2)n1)NC1CCCCC1,9%
9,Cc1nnc(C)n1/N=C/c1ccc(C(C)C)cc1,10.5%
10,O=C(Nc1ccc2nc3n(c(=O)c2c1)CCCCC3)c1ccccc1Cl,13.1%
11,COc1ccc(CCN(C)C(=O)C2CCCN(Cc3ccc(OC)c(OC)c3)C2)cc1OC (configuration not stated),13.3%
12,CC1(C)C2CCC1(C)C(OC(=O)CCn1ccnc1)C2 (configuration not stated),99.5% (active)
13,CC1C(c2ccccc2)=[N+]([O-])C2(CCCC2)N1O (configuration not stated),18.6%
14,N#Cc1ccc(C(c2nnnn2CCc2ccccc2)N2CCCCCC2)cc1 (configuration not stated),20.5%
15,CC(C)NC(=O)CSc1nnc(COc2ccccc2Cl)o1,60.8% (active)
16,COCCCNC(=O)Cn1cc(C(=O)C2CC2)c2ccccc21,32.1%
17,COc1ccccc1-c1nnc(SCC(=O)Nc2ccccc2)o1,69.7% (active)
18,CCOCCCNC(=O)Cc1cc(=O)[nH]c(=O)[nH]1,-18.9%
19,Cc1noc(NS(=O)(=O)c2ccc(N3CC(O)=C(c4ccccc4)C3=N)cc2)c1C,-16.7%
20,CCOC(=O)CSc1nnc(CNc2ccc(F)cc2)o1,56.5% (active)

# Source: PubChem BioAssay AID778 (Sanford-Burnham Center for Chemical Genomics, 2007)
